The target of the first assay is T1, Aspartate--tRNA(Asp/Asn) ligase (Mycobacterium tuberculosis (strain ATCC 25618 / H37Rv)) (UniProt P9WFW3). Further: in the data most compounds retested in dose-response had high values.
T1 sequence (whole entry): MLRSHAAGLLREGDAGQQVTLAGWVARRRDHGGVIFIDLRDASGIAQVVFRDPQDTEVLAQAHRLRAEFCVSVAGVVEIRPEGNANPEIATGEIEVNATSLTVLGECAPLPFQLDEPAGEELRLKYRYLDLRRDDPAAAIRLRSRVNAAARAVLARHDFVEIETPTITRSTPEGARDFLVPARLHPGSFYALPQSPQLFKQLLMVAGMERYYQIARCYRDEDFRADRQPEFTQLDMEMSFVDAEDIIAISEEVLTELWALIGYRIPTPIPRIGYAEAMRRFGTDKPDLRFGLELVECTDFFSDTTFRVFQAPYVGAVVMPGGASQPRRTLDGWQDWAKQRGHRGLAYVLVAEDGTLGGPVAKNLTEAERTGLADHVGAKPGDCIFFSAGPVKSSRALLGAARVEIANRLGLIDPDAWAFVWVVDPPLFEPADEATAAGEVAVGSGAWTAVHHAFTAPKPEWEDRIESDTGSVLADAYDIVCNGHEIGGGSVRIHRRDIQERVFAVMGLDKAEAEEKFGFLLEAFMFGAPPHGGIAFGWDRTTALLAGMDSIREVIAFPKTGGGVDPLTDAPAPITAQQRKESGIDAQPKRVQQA
As to the kind of experiment: Assay for Asp RNA synthetase-1 from Mycobacterium tuberculosis. As to conditions: 30 µM. It is filed as functional. Further details: scale not given: direction of the effect not stated beside the values.
For `CC(=O)N1CCCN(C(=O)c2csc(-c3ccc(C)cc3C)n2)CC1`, the Percent Effect is -7.84%.

Take `COc1cc(C(=O)NS(=O)(=O)c2cccc(C#N)c2)cc(Cl)c1OC`: the Percent Effect was determined as 0.845%.

Take `COc1ccc(C2(CNC(C)c3nnc(C)o3)CCCCC2)cc1` (stereo not given): the Percent Effect was 2.67%.

For `Cc1nc(CN2CCC(CNC(=O)Nc3ccccn3)CC2)oc1C`, the Percent Effect turned out to be 5.15%.

On to `CC(C)N1Cc2c(C(=O)N3CCOCC3)nn(C)c2C1`, for which the Percent Effect was 0.382%.

As for `COc1ccc(CN2CC[C@H](NC(C)=O)[C@@H](O)CC2)c(OC)c1`, the Percent Effect was 3.53%.

Take `CN(Cc1ncc(C(C)(C)C)o1)C1CCCN(c2cccnn2)C1` (stereo not given): the Percent Effect was 0.143%.

As for `O=C(O)c1cc2c(nc1O)CC(c1cccs1)CC2=O` (stereo not given), the Percent Effect worked out at 2.79%.

Take `COc1cc(CNC(=O)Nc2cc(C(F)(F)F)c[nH]c2=O)ccn1`: the Percent Effect was -3.59%.

Regarding `CC(Cn1cccn1)NC(=O)NCc1ccccn1` (stereo not given), the Percent Effect is -4.37%.

Consider `O=C(NCC1CC1)[C@H]1C[C@@H]2CCN(Cc3nccs3)C[C@@H]2O1`, for which the Percent Effect was -3.13%.

With `CC1(C)Cc2ccccc2-c2nc(NCCO)[nH]c(=O)c21`, the Percent Effect was determined as 3.08%.

Turning to `CC(C)NC(=O)Nc1ccc(CS(=O)(=O)C(C)(C)C)cc1`, the Percent Effect is 0.689%.

For the compound `COCC(=O)N1CCCC1c1cc(Nc2nnc(C)s2)nc(C)n1` (stereo not given), the Percent Effect was -3.43%.

Regarding `CC1(C)CC(N2Cc3nc(N)ncc3C2=O)CC(C)(C)N1`, the Percent Effect is 7.13%.

Take `Cc1nc(CN2CCc3nn(C(C)C)c(=O)cc3C2)oc1C`: the Percent Effect was determined as 7%.

With `Cn1cc(-c2nc(CN3CCc4c(ncn4C4CC4)C3)cs2)cn1`, the Percent Effect is -0.0232%.

Take `O=C(O)c1cc(-c2cccnc2)cc(S(=O)(=O)N2CCCCCC2)c1`: the Percent Effect was -3.5%.

On to `COCC1CCN(c2cc(C3CN(C)CCO3)nc(C)n2)CC1` (stereo not given), for which the Percent Effect is -1.84%.

Turning to `Cc1cc(CN2CCc3nn(C(C)C)c(=O)cc3C2)no1`, the Percent Effect was -1.25%.

For a further assay, the target named is Shiga toxin 2 (Escherichia coli O157:H7) (UniProt P09385+P09386). As to the kind of experiment: E. coli 0.157:H7 Shiga Toxin SOP - stx2 screening assay. It is filed as functional. Further details: scale not given: direction of the effect not stated beside the values. To be noted: 30 µM.
As to `COc1cccc(-c2noc(C3CCN(Cc4cccs4)C3)n2)c1` (stereo not given), the Percent Effect was -30%.

In the case of `CCC1CCCCN1C(=O)c1ccc2[nH]nnc2c1` (stereo not given), the Percent Effect is -3.51%.

`Cc1ccc(S(=O)(=O)N2CCc3nc(C4CCNCC4)ncc3C2)cc1`: the Percent Effect is 8.71%.

As to `Cn1ncc2c1CN(Cc1cccnc1)CC2COCC1CC1` (stereo not given), the Percent Effect was -44.8%.

In the case of `COC[C@H]1CCC[C@]12CN(C(=O)NCc1ccccc1)CCO2`, the Percent Effect is -17.2%.

`Cc1nn(-c2ccccc2)cc1C(=O)N1CCCN2CCCC2C1` (stereo not given): the Percent Effect was -22%.

`CC(=O)N1CCCC1c1cccc(Cc2ccc(F)cc2)n1` (stereo not given): the Percent Effect is 5.81%.

As to `CN(C)CCN1CCCC12CCN(C(=O)c1cccn1C)CC2`, the Percent Effect is -0.241%.

`COCCn1ccc(NC(=O)Nc2cccnc2)n1`: the Percent Effect is -43.4%.

Regarding `CCc1nccn1C1CCCN(C(=O)c2csc(NC(C)=O)n2)C1` (stereo not given), the Percent Effect is -11.1%.

Consider `N#Cc1ccnc(N2CCN(C(=O)NC3CCS(=O)(=O)C3)CC2)c1` (stereo not given), for which the Percent Effect came to 8.29%.

For the compound `Cc1ccc(NC(=O)C2CSCN2C(=O)c2cnn(C)c2)c(C)c1` (stereo not given), the Percent Effect was -0.207%.

Take `CC(C)Oc1ncnc2c1CCN(Cc1cccs1)CC2`: the Percent Effect was 17.6%.

Regarding `Cc1oc(-c2ccco2)nc1CC(=O)N1CCC(C(O)C(F)(F)F)CC1` (stereo not given), the Percent Effect came to 4.07%.

Consider `Cc1nc(N2CC[C@@H](NC(=O)c3cnccn3)[C@H](O)C2)c2ccsc2n1`, for which the Percent Effect was -6.15%.

As to `O=C(NCc1nnc2n1CCCC2)N1CCc2ccccc2C1`, the Percent Effect was -5.06%.

Consider `c1cnnc(N2CCCC(NCc3ccc(-n4cccn4)cc3)C2)c1` (stereo not given), for which the Percent Effect was determined as 11%.

Take `CCC1c2cccn2CCN1C(=O)c1ccc2nonc2c1` (stereo not given): the Percent Effect is -4.14%.

Regarding `COCC(=O)N1CCC2(CCN(Cc3ccccn3)CC2)CC1`, the Percent Effect was -8.31%.

For the compound `CCc1[nH]ncc1C(=O)N1CCCN(Cc2cnn(C(C)C)c2)CC1`, the Percent Effect came to 9.14%.

With `CC(=O)N1CCCN(C(=O)c2csc(-c3ccc(C)cc3C)n2)CC1`, the Percent Effect was -0.511%.

In the case of `COc1cc(C(=O)NS(=O)(=O)c2cccc(C#N)c2)cc(Cl)c1OC`, the Percent Effect came out at 3.59%.

Take `COc1ccc(C2(CNC(C)c3nnc(C)o3)CCCCC2)cc1` (stereo not given): the Percent Effect was -2.63%.

Consider `Cc1nc(CN2CCC(CNC(=O)Nc3ccccn3)CC2)oc1C`, for which the Percent Effect was -4.66%.

With `CC(C)N1Cc2c(C(=O)N3CCOCC3)nn(C)c2C1`, the Percent Effect stood at 5.36%.

As for `COc1ccc(CN2CC[C@H](NC(C)=O)[C@@H](O)CC2)c(OC)c1`, the Percent Effect was -14.9%.

On to `CN(Cc1ncc(C(C)(C)C)o1)C1CCCN(c2cccnn2)C1` (stereo not given), for which the Percent Effect was -9.94%.

With `O=C(O)c1cc2c(nc1O)CC(c1cccs1)CC2=O` (stereo not given), the Percent Effect is -19.6%.

As to `COc1cc(CNC(=O)Nc2cc(C(F)(F)F)c[nH]c2=O)ccn1`, the Percent Effect was 25.7%.

As for `CC(Cn1cccn1)NC(=O)NCc1ccccn1` (stereo not given), the Percent Effect is -30.2%.

As to `O=C(NCC1CC1)[C@H]1C[C@@H]2CCN(Cc3nccs3)C[C@@H]2O1`, the Percent Effect was 0.967%.

Turning to `CC1(C)Cc2ccccc2-c2nc(NCCO)[nH]c(=O)c21`, the Percent Effect was determined as 0.00332%.

Consider `CC(C)NC(=O)Nc1ccc(CS(=O)(=O)C(C)(C)C)cc1`, for which the Percent Effect was found to be 0.4%.

Consider `COCC(=O)N1CCCC1c1cc(Nc2nnc(C)s2)nc(C)n1` (stereo not given), for which the Percent Effect is -14.2%.

As to `CC1(C)CC(N2Cc3nc(N)ncc3C2=O)CC(C)(C)N1`, the Percent Effect was -32.6%.

For the compound `Cc1nc(CN2CCc3nn(C(C)C)c(=O)cc3C2)oc1C`, the Percent Effect came out at 0.318%.

`Cn1cc(-c2nc(CN3CCc4c(ncn4C4CC4)C3)cs2)cn1`: the Percent Effect was -83.4%.

`O=C(O)c1cc(-c2cccnc2)cc(S(=O)(=O)N2CCCCCC2)c1`: the Percent Effect was 11.4%.

Regarding `COCC1CCN(c2cc(C3CN(C)CCO3)nc(C)n2)CC1` (stereo not given), the Percent Effect is -3.4%.

In the case of `Cc1cc(CN2CCc3nn(C(C)C)c(=O)cc3C2)no1`, the Percent Effect amounted to 6.39%.

The values above are taken from ChEMBL document CHEMBL3988442, “University of Dundee, Small-Polar-MMV Screening Library” (2021).
